A word on the inhibition: it is the change of the read-out against control, counted positive when it falls.

This is one part of the list. Calls of active or inactive are those of the source.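 Rule for the calls, unless noted: active = inhibition above 50%; inactive = the rest.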

Results on 9 molecules are retold here after PubChem BioAssay.

Assay [1] addresses Regulator of G-protein signaling 16 (Homo sapiens) (UniProt O15492). The assay can be described thus: modulators of RGS–Galpha-o binding, primary screen, biochemical, multiplexed beads, flow cytometry, RGS4/7/8/16/19 (AID 1504).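 Note: fluorescently labeled Galpha-o bound to GDP with aluminium fluoride binding biotinylated RGS beads.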 Particulars: multiplexed bead flow cytometry, measured here: RGS16 interaction, at 10 µM. In general terms: Flow cytometry measures light scatter and fluorescence of single cells or particles in a stream.

Assay [2] concerns the target Regulator of G-protein signaling 19 (Homo sapiens) (UniProt P49795). The description is as above. Particulars: multiplexed bead flow cytometry, measured here: RGS19 interaction, at 10 µM.
The target in assay [3] is Regulator of G-protein signaling 7 (Homo sapiens) (UniProt P49802). The assay is described as above. Particulars: multiplexed bead flow cytometry, measured here: RGS7 interaction, at 10 µM.
The target of assay [4] is Regulator of G-protein signaling 8 (Homo sapiens) (UniProt P57771). Described as above. Particulars: multiplexed bead flow cytometry, measured here: RGS8 interaction, at 10 µM.
Assay [5] is described as follows: disruption of biotin probe capture by avidin, counter-screen for RGS protein interaction modulators, biochemical, flow cytometry, bead-based (AID 1783).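 Note: median green fluorescence of gated singlet beads compared with DMSO control wells; 0% = DMSO wells and 100% = complete loss of bead fluorescence.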 Particulars: streptavidin beads, fluorescein-biotin binding; at 10 µM, stronger effect = higher value.
Assay [6] addresses Guanine nucleotide-binding protein G(o) subunit alpha (Homo sapiens) (UniProt P09471). Kind of assay: RGS8-Galphao binding modulators, confirmation, biochemical, multiplexed bead flow cytometry, single concentration (AID 1836; in the data active = binding response below about 72% or above about 130%; inactive = in between;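 note: Galphao activated as GDP AlF4 complex before binding bead RGS8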). Particulars: bead-based flow cytometry RGS8-Galphao binding, fluorescence; at 10 µM; actives lie on both sides.
Assay [7] has the same target. Kind of assay: RGS7-Galphao binding modulators, confirmation, biochemical, multiplexed bead flow cytometry, single concentration (AID 1837; in the data active = response below about 75% or above about 130%; inactive = in between;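 note: fluorescent Galphao activated with GDP and aluminum fluoride binding bead-coupled RGS7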). Particulars: bead-based flow cytometry RGS7-Galphao binding; at 10 µM; actives lie on both sides.
Assay [8] has as its target Regulator of G-protein signaling 16 (Homo sapiens) + Guanine nucleotide-binding protein G(o) subunit alpha (Homo sapiens) (UniProt O15492+P09471). The assay can be described thus: modulators of RGS16-Galphao protein binding, confirmation, biochemical, single concentration, multiplexed bead flow cytometry (AID 1838; in the data active = response below about 74% or above about 130%; inactive = in between;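 note: Galphao activated as the GDP aluminium fluoride complex binding bead-coupled RGS16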). Particulars: bead-based flow cytometry, at 10 µM, actives lie on both sides.

Assay [9] addresses Guanine nucleotide-binding protein G(o) subunit alpha (Homo sapiens) (UniProt P09471). Kind of assay: modulators of RGS4-Galphao protein binding, confirmation, biochemical, single concentration, multiplexed bead flow cytometry (AID 1840; in the data active = binding response below about 74% or above about 130%; inactive = in between). Particulars: at 10 µM, actives lie on both sides.
The target of assay [10] is Guanine nucleotide-binding protein G(o) subunit alpha (Homo sapiens) + Regulator of G-protein signaling 19 (Homo sapiens) (UniProt P09471+P49795). Kind of assay: regulators of RGS19-Galphao binding, confirmation, biochemical, single point, multiplexed bead flow cytometry (AID 1841; in the data active = response below about 50% or above about 160%; inactive = in between;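 note: 100% = no compound control and 0% = blank background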). Particulars: bead-based flow cytometry RGS19-Galphao binding; at 10 µM; actives lie on both sides.
Chain of Guanine nucleotide-binding protein G(o) subunit alpha (Homo sapiens) + Regulator of G-protein signaling 19 (Homo sapiens) (P09471 whole entry, looked up): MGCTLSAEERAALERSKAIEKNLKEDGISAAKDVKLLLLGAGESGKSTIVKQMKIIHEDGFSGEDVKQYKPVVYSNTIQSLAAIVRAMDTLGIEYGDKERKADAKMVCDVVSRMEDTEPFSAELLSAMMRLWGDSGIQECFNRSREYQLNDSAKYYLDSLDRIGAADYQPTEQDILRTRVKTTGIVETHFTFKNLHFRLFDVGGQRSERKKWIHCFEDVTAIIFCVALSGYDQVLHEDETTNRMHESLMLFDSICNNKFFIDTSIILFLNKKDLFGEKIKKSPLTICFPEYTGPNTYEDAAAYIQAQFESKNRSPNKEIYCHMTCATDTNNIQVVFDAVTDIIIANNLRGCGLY
Chain of Guanine nucleotide-binding protein G(o) subunit alpha (Homo sapiens) + Regulator of G-protein signaling 19 (Homo sapiens) (P49795 whole entry, looked up): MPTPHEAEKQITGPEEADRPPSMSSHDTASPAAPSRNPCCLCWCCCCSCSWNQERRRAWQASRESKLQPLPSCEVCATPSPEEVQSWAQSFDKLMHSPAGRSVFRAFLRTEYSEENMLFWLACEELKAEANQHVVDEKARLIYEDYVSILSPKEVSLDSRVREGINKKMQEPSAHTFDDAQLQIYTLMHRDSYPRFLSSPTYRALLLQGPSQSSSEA

Chain of Guanine nucleotide-binding protein G(o) subunit alpha (Homo sapiens) (P09471 whole entry, looked up): as the sequence (P09471 whole entry, looked up) above
Chain of Regulator of G-protein signaling 16 (Homo sapiens) + Guanine nucleotide-binding protein G(o) subunit alpha (Homo sapiens) (O15492 whole entry, looked up): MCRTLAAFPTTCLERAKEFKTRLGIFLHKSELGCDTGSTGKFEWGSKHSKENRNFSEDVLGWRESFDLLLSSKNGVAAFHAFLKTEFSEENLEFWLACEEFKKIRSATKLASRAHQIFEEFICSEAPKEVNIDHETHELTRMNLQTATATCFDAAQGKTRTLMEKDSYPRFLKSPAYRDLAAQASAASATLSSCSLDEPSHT
Chain of Regulator of G-protein signaling 16 (Homo sapiens) + Guanine nucleotide-binding protein G(o) subunit alpha (Homo sapiens) (P09471 whole entry, looked up): as the sequence (P09471 whole entry, looked up) above

Consider `CCC(=O)N1CCC(C(N)=O)(N2CCCCC2)CC1`, for which, in assay [1], the RGS16–Galpha-o binding response was 417%. In assay [2], this molecule displayed an RGS19–Galpha-o binding response of 90.3%. Besides, the RGS7–Galpha-o binding response in assay [3] was 161%. For the same molecule, the RGS8–Galpha-o binding response in [4] was 163%. In addition, the inhibition in assay [5] is 2% (inactive). For the same molecule, the binding response (% of control) was 93.5% (inactive) in assay [6] and 94.8% (inactive) in assay [9]. Further, the figures for the response (percent of control binding) in [7] and in assay [10] were 90.7% (inactive) and 88.3% (inactive), respectively. Further, the response (% of control binding) in assay [8] is 94.8% (inactive).
As to `Cc1cc(C)n(CC(O)CN(c2ccccc2)S(=O)(=O)c2ccc3ccccc3c2)n1` (stereo not given), the RGS16–Galpha-o binding response in assay [1] was -6.51%. The molecule further had an RGS19–Galpha-o binding response in [2] of 163%. The RGS7–Galpha-o binding response in assay [3] is 1.45%. In assay [4], this molecule displayed an RGS8–Galpha-o binding response of 15%. Moreover, the inhibition in assay [5] is 1.1% (inactive). For the same molecule, the binding response (% of control) was 101% (inactive) in assay [6] and 104% (inactive) in [9]. The response (percent of control binding) in assay [7] is 104% (inactive); in assay [10], 98.9% (inactive). Moreover, the response (% of control binding) in assay [8] is 103% (inactive).
With `COc1cccc(C(=O)NCCSc2ccc(Br)cc2)c1`, the RGS16–Galpha-o binding response in assay [1] was found to be 11.1%. The same molecule returned an RGS19–Galpha-o binding response in assay [2] of 1100%. Also, the RGS7–Galpha-o binding response in assay [3] came to 16.5%. In addition, in assay [4], the RGS8–Galpha-o binding response was found to be 20.7%. Moreover, the inhibition in [5] is -0.2% (inactive). In addition, the binding response (% of control) in [6] is 103% (inactive); in [9], 104% (inactive). Besides, the response (percent of control binding) in [7] was 106% (inactive); in assay [10], 83.7% (inactive). Besides, in [8], the response (% of control binding) is 104% (inactive).
`CCOc1ccc(NC(=O)CSc2nc3ccccc3c(=O)n2Cc2cccs2)cc1`: the RGS16–Galpha-o binding response in [1] was -1.24%. In [2], the RGS19–Galpha-o binding response was 116%. Further, in assay [3], the RGS7–Galpha-o binding response was 81.9%. Further, the RGS8–Galpha-o binding response in [4] came to 75.5%. Further, in assay [5], the inhibition is 1.1% (inactive). Besides, the binding response (% of control) in assay [6] is 101% (inactive); in [9], 102% (inactive). Moreover, the response (percent of control binding) in assay [7] was 104% (inactive); in [10] it was 102% (inactive). Besides, the response (% of control binding) in assay [8] was 104% (inactive).
Regarding `CC(=O)Nc1nc(N(C)C)nc(N(C)C)n1`, the RGS16–Galpha-o binding response in [1] was found to be 28%. For the same molecule, the RGS19–Galpha-o binding response in assay [2] came out at 162%. In addition, in assay [3], the RGS7–Galpha-o binding response is -0.2%. The molecule further gave an RGS8–Galpha-o binding response in assay [4] of 25.1%. Besides, in assay [5], the inhibition is 3.9% (inactive). In addition, the binding response (% of control) in assay [6] was 100% (inactive); in assay [9], 104% (inactive). The response (percent of control binding) in [7] is 103% (inactive); in assay [10], 109% (inactive). In [8], the response (% of control binding) is 104% (inactive).
With `Cc1cc(C)cc(N(CC(=O)Nc2c(C)n(C)n(-c3ccccc3)c2=O)S(C)(=O)=O)c1`, the RGS16–Galpha-o binding response in [1] was -28.4%. The molecule further yielded an RGS19–Galpha-o binding response in [2] of 156%. Also, the RGS7–Galpha-o binding response in assay [3] is -21.3%. The molecule further gave an RGS8–Galpha-o binding response in [4] of 1.54%. Also, the inhibition in [5] was -0.5% (inactive). Also, the figures for the binding response (% of control) in assay [6] and in [9] were 104% (inactive) and 103% (inactive), respectively. In addition, the results for the response (percent of control binding) in assay [7] and in [10] were 104% (inactive) and 108% (inactive), respectively. For the same molecule, the response (% of control binding) in assay [8] was 108% (inactive).
In the case of `Nc1ccc(C(=O)OCC(=O)NC2CCS(=O)(=O)C2)cc1[N+](=O)[O-]` (stereo not given), the RGS16–Galpha-o binding response in [1] is -10.3%. In assay [2], the RGS19–Galpha-o binding response was determined as 179%. Further, in [3], the RGS7–Galpha-o binding response turned out to be 289%. For the same molecule, the RGS8–Galpha-o binding response in [4] was found to be 6.98%. Besides, the inhibition in assay [5] was -1.4% (inactive). Further, the results for the binding response (% of control) in assay [6] and in [9] were 101% (inactive) and 100% (inactive), respectively. The response (percent of control binding) in [7] and in assay [10] was 103% (inactive) throughout. Also, the response (% of control binding) in [8] is 99.9% (inactive).
With `COc1ccc(C(=O)NNc2cc(C)nc(NNC(=O)c3ccc(OC)cc3)n2)cc1`, in assay [1], the RGS16–Galpha-o binding response was determined as 4.94%. The molecule further registered an RGS19–Galpha-o binding response in assay [2] of 167%. Further, in assay [3], the RGS7–Galpha-o binding response was 72.3%. Besides, the RGS8–Galpha-o binding response in [4] is 54%. In addition, the inhibition in assay [5] was 1.4% (inactive). Moreover, the binding response (% of control) in [6] was 108% (inactive); in assay [9], 110% (inactive). The response (percent of control binding) was 115% (inactive) in [7] and 107% (inactive) in assay [10]. For the same molecule, in [8], the response (% of control binding) was 111% (inactive).
Consider `Cc1cc2nc(C)n(CCCNC(=O)Nc3ccccc3)c2cc1C`, for which, in [1], the RGS16–Galpha-o binding response turned out to be 283%. Moreover, the RGS19–Galpha-o binding response in assay [2] turned out to be 94.8%. Further, in [3], the RGS7–Galpha-o binding response stood at 180%. Moreover, the RGS8–Galpha-o binding response in assay [4] was determined as 170%. For the same molecule, in assay [5], the inhibition was -0.5% (inactive). Besides, the binding response (% of control) in assay [6] is 102% (inactive); in assay [9], 104% (inactive). Besides, the figures for the response (percent of control binding) in assay [7] and in assay [10] were 104% (inactive) and 97.2% (inactive), respectively. Also, the response (% of control binding) in [8] is 103% (inactive).
